Common to all, as to test: DAPPL (digital affinity profiling via proximity ligation, sequencing); 10 mM Tris-HCl pH 7.5, 50 mM NaCl, 1 mM DTT, 4% glycerol, room temperature, 30 min; GST-TFs on glutathione beads, 16-mer random dsDNA library, 0.1% formaldehyde crosslink after washing; high values mean tight binding
One experiment concerns the target T1, FLI1 (Homo sapiens, UniProt Q01543 1-452).
T1 sequence: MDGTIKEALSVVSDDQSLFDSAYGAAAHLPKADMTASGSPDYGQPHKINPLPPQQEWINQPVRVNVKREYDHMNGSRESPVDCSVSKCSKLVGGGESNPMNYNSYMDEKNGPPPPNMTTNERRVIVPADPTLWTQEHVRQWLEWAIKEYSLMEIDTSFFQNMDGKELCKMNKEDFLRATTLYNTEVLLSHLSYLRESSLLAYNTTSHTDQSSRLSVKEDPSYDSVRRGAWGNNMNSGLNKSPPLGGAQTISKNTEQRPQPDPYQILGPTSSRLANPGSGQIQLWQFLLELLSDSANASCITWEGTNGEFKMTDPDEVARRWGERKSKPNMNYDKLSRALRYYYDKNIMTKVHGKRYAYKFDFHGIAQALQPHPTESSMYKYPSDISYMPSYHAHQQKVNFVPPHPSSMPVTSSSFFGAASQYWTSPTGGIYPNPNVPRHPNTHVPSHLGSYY
The note with it: protein: recombinant; tags: N-terminal GST; dsDNA, one strand shown. The method in brief: (§1)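 The binding signal reported is, for every hexamer, its read frequency for a factor over its read frequency for the tag-only sample. Reads came from pools of yeast-expressed, GST-fused human transcription factors on glutathione beads, barcoded with DNA and mixed with that sample, which were incubated with 200 nmole of a random double-stranded 16-mer DNA library in Tris/NaCl/DTT/glycerol buffer at room temperature for 30 min. After washing, the pools were crosslinked with 0.1% formaldehyde, proximity-ligated with BsaI/T4 ligase for 1 h at 37 °C, PCR-amplified and sequenced on an Illumina NextSeq500.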

Another experiment addresses T2, ELK1 (Homo sapiens, UniProt P19419 1-428).
T2 sequence: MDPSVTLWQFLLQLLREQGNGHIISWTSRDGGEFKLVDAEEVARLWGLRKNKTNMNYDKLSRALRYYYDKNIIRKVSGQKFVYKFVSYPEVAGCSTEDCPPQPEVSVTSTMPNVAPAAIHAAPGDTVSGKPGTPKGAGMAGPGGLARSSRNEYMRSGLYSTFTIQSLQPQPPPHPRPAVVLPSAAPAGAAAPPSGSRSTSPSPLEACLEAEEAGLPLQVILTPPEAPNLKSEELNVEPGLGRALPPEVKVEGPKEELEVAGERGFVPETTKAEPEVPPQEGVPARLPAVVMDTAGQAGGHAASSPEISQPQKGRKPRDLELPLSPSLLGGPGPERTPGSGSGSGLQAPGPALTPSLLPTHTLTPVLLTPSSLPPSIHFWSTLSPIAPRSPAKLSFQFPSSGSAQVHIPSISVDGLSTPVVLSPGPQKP
The note with it: protein: recombinant; tags: N-terminal GST; dsDNA, one strand shown. The method in brief: as §1

Another experiment has as its target T3, GABPA (Homo sapiens, UniProt Q06546 1-454).
T3 sequence: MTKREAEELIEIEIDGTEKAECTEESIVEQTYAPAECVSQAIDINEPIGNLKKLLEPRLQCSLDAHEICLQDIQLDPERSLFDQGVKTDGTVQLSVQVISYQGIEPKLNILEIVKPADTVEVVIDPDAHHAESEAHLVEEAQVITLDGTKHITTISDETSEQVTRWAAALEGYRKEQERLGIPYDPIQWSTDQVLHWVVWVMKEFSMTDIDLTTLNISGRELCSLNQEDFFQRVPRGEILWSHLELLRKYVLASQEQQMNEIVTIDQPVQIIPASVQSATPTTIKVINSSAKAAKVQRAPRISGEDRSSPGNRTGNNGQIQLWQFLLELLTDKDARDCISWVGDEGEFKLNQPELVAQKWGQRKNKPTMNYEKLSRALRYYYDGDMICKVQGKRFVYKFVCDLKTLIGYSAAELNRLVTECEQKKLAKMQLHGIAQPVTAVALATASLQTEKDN
The note with it: protein: recombinant; tags: N-terminal GST; dsDNA, one strand shown. The method, boiled down:
as §1

For the next experiment, the target named is T4, ERG (Homo sapiens, UniProt P11308 1-479).
T4 sequence: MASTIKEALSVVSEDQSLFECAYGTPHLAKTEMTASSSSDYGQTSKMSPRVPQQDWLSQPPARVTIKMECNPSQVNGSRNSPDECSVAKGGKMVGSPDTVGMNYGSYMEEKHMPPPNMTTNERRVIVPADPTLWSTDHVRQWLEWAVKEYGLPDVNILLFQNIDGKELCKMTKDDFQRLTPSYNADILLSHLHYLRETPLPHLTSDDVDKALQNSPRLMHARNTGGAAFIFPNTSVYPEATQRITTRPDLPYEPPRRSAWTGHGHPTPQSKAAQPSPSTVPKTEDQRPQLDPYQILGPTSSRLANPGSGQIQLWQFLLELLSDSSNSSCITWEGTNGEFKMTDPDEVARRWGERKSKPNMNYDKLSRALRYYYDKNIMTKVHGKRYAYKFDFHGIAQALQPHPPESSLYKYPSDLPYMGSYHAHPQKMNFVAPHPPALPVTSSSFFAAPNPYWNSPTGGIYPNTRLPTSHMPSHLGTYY
Conditions: protein: recombinant; tags: N-terminal GST; dsDNA, one strand shown. The method, boiled down:
as §1

The next experiment deals with ELF1 (Homo sapiens, UniProt P32519 1-619). The note with it: protein: recombinant; tags: N-terminal GST; dsDNA, one strand shown. The method in brief:
as §1

In the next experiment the target is T5, EHF (Homo sapiens, UniProt Q9NZC4 1-300).
T5 sequence: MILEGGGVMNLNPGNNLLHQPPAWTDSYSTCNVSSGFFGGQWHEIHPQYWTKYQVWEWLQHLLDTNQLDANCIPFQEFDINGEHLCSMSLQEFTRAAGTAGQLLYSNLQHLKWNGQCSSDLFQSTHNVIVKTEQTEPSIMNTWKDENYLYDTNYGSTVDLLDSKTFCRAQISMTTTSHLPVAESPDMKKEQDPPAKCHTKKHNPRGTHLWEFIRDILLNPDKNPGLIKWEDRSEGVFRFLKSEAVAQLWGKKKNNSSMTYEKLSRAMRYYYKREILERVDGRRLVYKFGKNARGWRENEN
Conditions: protein: recombinant; tags: N-terminal GST; dsDNA, one strand shown. The method, boiled down:
as §1

A further experiment addresses SPI1 (Homo sapiens, UniProt P17947 1-270). The note with it: protein: recombinant; tags: N-terminal GST; dsDNA, one strand shown. The method in brief: as §1
The target of the next experiment is SPIB (Homo sapiens, UniProt Q01892 1-262). The note with it: protein: recombinant; tags: N-terminal GST; dsDNA, one strand shown. The method in brief: as §1
The target in a further experiment is T6, ELK3 (Homo sapiens, UniProt P41970 1-407).
T6 sequence: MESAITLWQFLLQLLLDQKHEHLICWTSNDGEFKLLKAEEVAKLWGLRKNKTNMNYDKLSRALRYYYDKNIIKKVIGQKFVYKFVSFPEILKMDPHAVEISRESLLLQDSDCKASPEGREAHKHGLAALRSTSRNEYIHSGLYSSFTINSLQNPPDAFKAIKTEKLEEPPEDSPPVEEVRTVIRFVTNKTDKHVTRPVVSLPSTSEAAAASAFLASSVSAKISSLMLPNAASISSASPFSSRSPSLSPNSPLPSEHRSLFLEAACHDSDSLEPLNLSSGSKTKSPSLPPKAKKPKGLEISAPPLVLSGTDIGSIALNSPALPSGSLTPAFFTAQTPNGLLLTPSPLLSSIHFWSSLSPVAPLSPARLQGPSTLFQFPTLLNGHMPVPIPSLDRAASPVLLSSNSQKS
The note with it: protein: recombinant; tags: N-terminal GST; dsDNA, one strand shown. The method, boiled down: as §1

For another experiment, the target named is T7, FEV (Homo sapiens, UniProt Q99581 1-238).
T7 sequence: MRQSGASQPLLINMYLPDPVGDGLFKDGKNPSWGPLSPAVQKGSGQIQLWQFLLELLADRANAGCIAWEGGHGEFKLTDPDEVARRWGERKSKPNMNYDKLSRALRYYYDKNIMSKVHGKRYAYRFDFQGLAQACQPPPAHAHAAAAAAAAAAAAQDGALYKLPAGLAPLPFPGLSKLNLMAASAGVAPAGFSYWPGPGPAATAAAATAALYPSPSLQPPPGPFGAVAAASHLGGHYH
The note with it: protein: recombinant; tags: N-terminal GST; dsDNA, one strand shown. The method, boiled down: as §1

Another experiment addresses ETV5 (Homo sapiens, UniProt P41161 1-510). Conditions: protein: recombinant; tags: N-terminal GST; dsDNA, one strand shown. The method, boiled down:
as §1

The next experiment addresses HSF1 (Homo sapiens, UniProt Q00613 1-529). The note with it: protein: recombinant; tags: N-terminal GST; chain copies: 3; dsDNA, one strand shown. The method in brief:
as §1

The next experiment has as its target T8, SPIC (Homo sapiens, UniProt Q8N5J4 1-248).
T8 sequence: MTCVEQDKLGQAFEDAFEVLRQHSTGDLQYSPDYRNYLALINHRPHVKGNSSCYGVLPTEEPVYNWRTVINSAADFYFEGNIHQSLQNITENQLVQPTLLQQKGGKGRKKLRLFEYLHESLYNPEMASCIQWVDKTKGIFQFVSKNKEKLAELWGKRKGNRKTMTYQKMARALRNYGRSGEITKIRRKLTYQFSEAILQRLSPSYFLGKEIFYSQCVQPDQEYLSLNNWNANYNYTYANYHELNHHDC
The note with it: protein: recombinant; tags: N-terminal GST; dsDNA, one strand shown. The method, boiled down:
as §1

A further experiment has as its target ELF4 (Homo sapiens, UniProt Q99607 1-663). The note with it: protein: recombinant; tags: N-terminal GST; dsDNA, one strand shown. The method, boiled down:
as §1

The next experiment has as its target T9, ELK4 (Homo sapiens, UniProt P28324-2 1-405).
T9 sequence: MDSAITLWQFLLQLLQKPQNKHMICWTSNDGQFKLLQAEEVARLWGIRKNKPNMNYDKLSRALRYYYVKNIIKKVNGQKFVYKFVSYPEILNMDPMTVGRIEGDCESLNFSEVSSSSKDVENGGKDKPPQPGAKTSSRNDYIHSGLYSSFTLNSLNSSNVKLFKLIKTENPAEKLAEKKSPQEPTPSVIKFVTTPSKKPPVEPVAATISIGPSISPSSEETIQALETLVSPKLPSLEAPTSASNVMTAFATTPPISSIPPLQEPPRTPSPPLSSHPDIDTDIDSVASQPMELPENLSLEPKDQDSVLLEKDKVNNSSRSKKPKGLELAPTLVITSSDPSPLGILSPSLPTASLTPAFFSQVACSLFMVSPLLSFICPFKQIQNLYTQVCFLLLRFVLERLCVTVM
Conditions: protein: recombinant; tags: N-terminal GST; dsDNA, one strand shown. The method in brief: as §1

The next experiment deals with T10, ETV2 (Homo sapiens, UniProt O00321 1-342).
T10 sequence: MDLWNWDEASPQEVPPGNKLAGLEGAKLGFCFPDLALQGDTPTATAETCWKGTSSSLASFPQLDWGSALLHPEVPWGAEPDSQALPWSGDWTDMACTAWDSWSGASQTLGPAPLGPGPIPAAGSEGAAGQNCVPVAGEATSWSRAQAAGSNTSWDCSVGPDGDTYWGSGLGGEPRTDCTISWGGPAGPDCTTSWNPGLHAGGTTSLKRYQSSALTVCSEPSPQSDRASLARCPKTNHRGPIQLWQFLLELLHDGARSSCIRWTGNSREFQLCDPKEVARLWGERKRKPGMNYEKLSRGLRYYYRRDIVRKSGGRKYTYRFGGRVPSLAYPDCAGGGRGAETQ
The note with it: protein: recombinant; tags: N-terminal GST; dsDNA, one strand shown. The method in brief: as §1

The target of a further experiment is T11, ELF3 (Homo sapiens, UniProt P78545 1-371).
T11 sequence: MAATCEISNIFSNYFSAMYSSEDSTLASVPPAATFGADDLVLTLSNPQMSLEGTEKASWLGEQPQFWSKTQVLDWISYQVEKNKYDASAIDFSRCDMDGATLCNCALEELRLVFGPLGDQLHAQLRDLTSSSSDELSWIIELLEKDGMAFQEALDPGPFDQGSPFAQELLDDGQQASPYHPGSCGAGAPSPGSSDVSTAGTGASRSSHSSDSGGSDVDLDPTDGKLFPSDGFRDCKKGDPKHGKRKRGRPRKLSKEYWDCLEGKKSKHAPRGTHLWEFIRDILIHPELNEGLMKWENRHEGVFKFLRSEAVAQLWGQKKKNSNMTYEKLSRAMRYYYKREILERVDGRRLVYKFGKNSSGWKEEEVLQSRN
Conditions: protein: recombinant; tags: N-terminal GST; dsDNA, one strand shown. The method, boiled down:
as §1

Another experiment addresses CRX (Homo sapiens, UniProt O43186 1-299). Conditions: protein: recombinant; tags: N-terminal GST; dsDNA, one strand shown. The method in brief: as §1
The target of another experiment is ETV1 (Homo sapiens, UniProt P50549 1-477). The note with it: protein: recombinant; tags: N-terminal GST; dsDNA, one strand shown. The method, boiled down:
as §1

Chain of ELF1 (P32519 whole entry): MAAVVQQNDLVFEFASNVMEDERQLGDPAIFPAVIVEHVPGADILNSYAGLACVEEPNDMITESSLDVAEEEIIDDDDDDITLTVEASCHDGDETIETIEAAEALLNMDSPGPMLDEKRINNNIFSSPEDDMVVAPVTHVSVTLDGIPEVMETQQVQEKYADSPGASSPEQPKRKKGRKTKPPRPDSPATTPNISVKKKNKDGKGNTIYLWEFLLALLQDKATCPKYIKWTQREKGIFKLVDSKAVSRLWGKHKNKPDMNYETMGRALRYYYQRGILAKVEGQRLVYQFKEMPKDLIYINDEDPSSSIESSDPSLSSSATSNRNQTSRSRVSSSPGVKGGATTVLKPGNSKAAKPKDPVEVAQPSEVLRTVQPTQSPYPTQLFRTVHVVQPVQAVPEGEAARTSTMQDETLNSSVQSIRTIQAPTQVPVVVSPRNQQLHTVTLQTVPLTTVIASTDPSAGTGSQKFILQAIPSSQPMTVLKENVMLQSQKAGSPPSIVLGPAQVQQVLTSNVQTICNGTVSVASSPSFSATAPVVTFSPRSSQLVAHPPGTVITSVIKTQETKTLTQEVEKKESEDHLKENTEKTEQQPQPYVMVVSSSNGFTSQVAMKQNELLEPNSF
Chain of ELF4 (Q99607 whole entry): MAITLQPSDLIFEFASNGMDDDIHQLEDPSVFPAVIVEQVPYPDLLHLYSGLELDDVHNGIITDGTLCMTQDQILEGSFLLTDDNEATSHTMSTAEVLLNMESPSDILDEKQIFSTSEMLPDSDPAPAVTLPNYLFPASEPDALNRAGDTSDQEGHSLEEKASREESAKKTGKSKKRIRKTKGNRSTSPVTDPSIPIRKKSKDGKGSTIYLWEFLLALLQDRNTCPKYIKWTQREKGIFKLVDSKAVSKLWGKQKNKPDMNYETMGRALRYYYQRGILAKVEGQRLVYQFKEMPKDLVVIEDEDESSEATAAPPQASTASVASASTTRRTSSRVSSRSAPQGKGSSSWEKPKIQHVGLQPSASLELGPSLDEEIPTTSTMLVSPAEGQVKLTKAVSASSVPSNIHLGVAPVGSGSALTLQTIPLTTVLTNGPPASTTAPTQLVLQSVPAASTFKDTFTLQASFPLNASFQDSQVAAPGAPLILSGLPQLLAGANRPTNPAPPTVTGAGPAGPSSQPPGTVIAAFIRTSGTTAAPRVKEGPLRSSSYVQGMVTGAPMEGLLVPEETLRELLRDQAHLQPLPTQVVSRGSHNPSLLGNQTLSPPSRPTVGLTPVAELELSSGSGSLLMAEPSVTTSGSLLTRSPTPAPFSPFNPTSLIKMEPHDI
Chain of ETV5 (P41161 whole entry): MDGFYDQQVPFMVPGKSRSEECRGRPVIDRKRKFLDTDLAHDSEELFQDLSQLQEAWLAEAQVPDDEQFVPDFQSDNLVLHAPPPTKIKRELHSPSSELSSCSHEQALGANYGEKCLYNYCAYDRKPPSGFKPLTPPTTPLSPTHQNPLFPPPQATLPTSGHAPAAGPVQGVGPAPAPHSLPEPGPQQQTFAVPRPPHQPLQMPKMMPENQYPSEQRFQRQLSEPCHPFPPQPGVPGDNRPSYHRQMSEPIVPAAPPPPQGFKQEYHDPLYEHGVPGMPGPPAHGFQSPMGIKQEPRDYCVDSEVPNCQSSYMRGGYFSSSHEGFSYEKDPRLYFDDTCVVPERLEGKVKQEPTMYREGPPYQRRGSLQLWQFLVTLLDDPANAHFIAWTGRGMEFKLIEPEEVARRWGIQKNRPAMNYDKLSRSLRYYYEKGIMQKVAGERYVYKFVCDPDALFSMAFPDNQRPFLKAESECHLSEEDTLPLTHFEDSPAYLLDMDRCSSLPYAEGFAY
Chain of SPIB (Q01892 whole entry): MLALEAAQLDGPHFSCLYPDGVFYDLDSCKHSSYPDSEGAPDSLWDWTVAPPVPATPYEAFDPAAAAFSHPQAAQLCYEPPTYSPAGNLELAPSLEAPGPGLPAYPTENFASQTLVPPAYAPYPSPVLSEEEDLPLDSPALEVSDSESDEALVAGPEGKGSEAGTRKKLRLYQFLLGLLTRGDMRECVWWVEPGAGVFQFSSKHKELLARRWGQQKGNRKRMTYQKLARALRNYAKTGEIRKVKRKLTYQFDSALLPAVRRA
Chain of CRX (O43186 whole entry): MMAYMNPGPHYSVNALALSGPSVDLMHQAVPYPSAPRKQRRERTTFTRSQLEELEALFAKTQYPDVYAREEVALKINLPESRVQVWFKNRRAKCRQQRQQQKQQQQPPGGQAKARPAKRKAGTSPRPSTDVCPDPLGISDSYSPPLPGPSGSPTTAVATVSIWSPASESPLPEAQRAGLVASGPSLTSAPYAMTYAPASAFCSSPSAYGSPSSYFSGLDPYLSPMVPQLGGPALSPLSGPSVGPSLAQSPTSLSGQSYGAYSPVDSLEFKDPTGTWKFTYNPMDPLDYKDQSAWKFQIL
Chain of HSF1 (Q00613 whole entry): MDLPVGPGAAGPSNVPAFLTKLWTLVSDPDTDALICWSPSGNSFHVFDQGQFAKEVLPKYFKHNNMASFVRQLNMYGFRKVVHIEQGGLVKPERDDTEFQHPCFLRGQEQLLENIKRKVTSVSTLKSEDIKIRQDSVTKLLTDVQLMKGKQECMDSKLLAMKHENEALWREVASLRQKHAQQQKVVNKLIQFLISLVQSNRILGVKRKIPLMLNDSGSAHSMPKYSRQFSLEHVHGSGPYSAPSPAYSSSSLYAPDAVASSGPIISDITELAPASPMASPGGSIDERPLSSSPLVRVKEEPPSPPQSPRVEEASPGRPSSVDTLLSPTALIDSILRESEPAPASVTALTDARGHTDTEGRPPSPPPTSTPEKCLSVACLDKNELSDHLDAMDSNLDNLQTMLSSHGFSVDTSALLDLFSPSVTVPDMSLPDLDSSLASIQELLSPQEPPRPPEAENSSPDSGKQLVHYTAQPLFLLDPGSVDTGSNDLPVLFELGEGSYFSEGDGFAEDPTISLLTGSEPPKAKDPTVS
Chain of ETV1 (P50549 whole entry): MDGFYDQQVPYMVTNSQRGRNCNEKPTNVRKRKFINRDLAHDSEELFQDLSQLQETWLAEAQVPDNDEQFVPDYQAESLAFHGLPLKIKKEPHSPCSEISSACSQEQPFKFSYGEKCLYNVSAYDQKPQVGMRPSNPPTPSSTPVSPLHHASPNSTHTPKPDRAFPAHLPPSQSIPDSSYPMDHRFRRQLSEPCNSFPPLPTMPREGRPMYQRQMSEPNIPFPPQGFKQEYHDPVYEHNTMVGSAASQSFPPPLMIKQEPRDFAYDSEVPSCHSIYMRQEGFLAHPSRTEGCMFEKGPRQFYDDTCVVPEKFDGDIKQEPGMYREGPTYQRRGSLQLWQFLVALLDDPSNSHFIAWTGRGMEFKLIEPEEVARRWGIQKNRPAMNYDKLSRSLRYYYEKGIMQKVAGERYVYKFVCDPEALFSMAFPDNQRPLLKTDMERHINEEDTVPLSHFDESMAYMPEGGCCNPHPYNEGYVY

As for TCTATA, the binding signal in the experiment with FLI1 was 1.09 fold enrichment (6-mer frequency, TF over GST control); with ELK1 it was 1.13 fold enrichment (6-mer frequency, TF over GST control); in the experiment with GABPA it was 1.11 fold enrichment (6-mer frequency, TF over GST control); with ERG, 1.02 fold enrichment (6-mer frequency, TF over GST control); with ELF1, 1.26 fold enrichment (6-mer frequency, TF over GST control); with EHF, 1.07 fold enrichment (6-mer frequency, TF over GST control). In addition, the binding signal was 1.07 fold enrichment (6-mer frequency, TF over GST control) with SPI1; 1.15 fold enrichment (6-mer frequency, TF over GST control) in the experiment with SPIB; 1.17 fold enrichment (6-mer frequency, TF over GST control) with ELK3; 1.15 fold enrichment (6-mer frequency, TF over GST control) with FEV; 1.17 fold enrichment (6-mer frequency, TF over GST control) with ETV5; 1.4 fold enrichment (6-mer frequency, TF over GST control) in the experiment with HSF1. Besides, the binding signal with SPIC is 1.26 fold enrichment (6-mer frequency, TF over GST control); with ELF4 it was 1.23 fold enrichment (6-mer frequency, TF over GST control); with ELK4 it was 1.24 fold enrichment (6-mer frequency, TF over GST control); with ETV2, 1.03 fold enrichment (6-mer frequency, TF over GST control); with ELF3 it was 1.08 fold enrichment (6-mer frequency, TF over GST control); with CRX, 1.36 fold enrichment (6-mer frequency, TF over GST control). Further, the binding signal in the experiment with ETV1 was 1.08 fold enrichment (6-mer frequency, TF over GST control).

The values are drawn from paper PMC7862700, “An all-to-all approach to the identification of sequence-specific readers for epigenetic DNA modifications on cytosine”.
